Assay results: PubChem BioAssay (NCATS)
Records with an inconclusive call do not appear. Values without a mark were called inactive. Active and inactive are the calls of the source. Calls follow the shape of the dose curve; as a rule, active = well fitted cell-killing curve with a large enough effect; inconclusive = small, poorly fitted or top-dose-only effect, or effect the other way; inactive = no such curve, though single readings can be large or run the other way.
Potency is read from the fitted curve at half-maximal effect.

Experiment: Quantitative High-Throughput drug screen in 47 multiple myeloma cell lines against the NCATS MIPE library collection: AMO1_DSMZ cell viability assay (AID 1918927; also: nearly all actives have a fitted effect of over 30% in size)
Settings: AMO1 myeloma cells viability, CellTiter-Glo ATP luminescence, 48 h; series mostly up to 45.8 µM; viability, % of DMSO: at the top concentration
Description: PI: Beverly A. Mock Ph.D.
Laboratory of Cancer Biology and Genetics,
Center for Cancer Research, National Cancer Institute,
National Institute of Health, Bethesda, Maryland
Drug resistance and disease progression are common in multiple myeloma (MM) patients, underscoring the need for new therapeutic combinations. […] We hypothesized that effective combinations would reduce MYC expression and enhance p16 activity. […] These preclinical data identify potentially useful drug combinations for evaluation in drug-resistant MM and reveal potential mechanisms of combined drug sensitivity.
Described herein is the primary MIPE qHTS used to cherrypick compounds. Validated compounds were then further tested for potential synergistic activiy.
[1] Peat TJ, Gaikwad SM, Dubois W, Gyabaah-Kessie N, Zhang S, Gorjifard S, Phyo Z, Andres M, Hughitt VK, Simpson RM, Miller MA, Girvin AT, Taylor A, Williams D, D'Antonio N, Zhang Y, Rajagopalan A, Flietner E, Wilson K, Zhang X, Shinn P, Klumpp-Thomas C, McKnight C, Itkin Z, Chen L, Kazandijian D, Zhang J, Michalowski AM, Simmons JK, Keats J, Thomas CJ, Mock BA. Drug combinations identified by high-throughput screening promote cell cycle transition and upregulate Smad pathways in myeloma. Cancer Lett. 2023 Aug 1;568:216284. doi: 10.1016/j.canlet.2023.216284. Epub 2023 Jun 24. PMID: 37356470; PMCID: PMC10408729.
SEQUENCE No. (e.g., 1, 2, 3, etc.); […] (e.g., Cells, Incubation, Reagent, etc.); VALUE and DESCRIPTION.
1; Cells; 5 uL; white, solid bottom 1536-well Greiner assay plate.
2; Compounds; 23 nL; Kalypsis pin tool (Wako USA) equipped with a 1536-well pin head to transfer to the assay plates.
3; Incubation; 48 hours; 37C incubation.
4; Reagent;5uL; CellTiter Glo (Promega).
5; Detector; 425V; Luminescence; Viewlux PerkinElmer.
NOTES (numbers refer to Sequence numbers above)
1. The cell-based screening methods employed in this study were like those previously published. Briefly, the corresponding myeloma cell lines were screened in 1,536-well plates with 500 cells, 5-uL per well for inhibition of cell viability (assessed by measuring ATP levels with CellTiterGlo).
2. NCATS MIPE 4.0 library of approved and investigational drugs were added using the Kalypsis pin tool. Wells treated with DMSO only for 100% viability and media only wells for 0% viability were used as controls.
3. The assay plates were covered and incubated for 48 hours in a 37C, 5% CO2 incubator with controlled humidity.
4. After 48 hours, CellTilter-GloTM luminescent substrate mix (Promega) reagent was added to the assay plate and plates we incubated for 5 min at room temperature.
5. Signal was measured as median relative luminescence units on a ViewLux (PerkinElmer) multiplate reader.
[1] Heske CM, Davis MI, Baumgart JT, Wilson K, Gormally MV, Chen L, Zhang X, Ceribelli M, Duveau DY, Guha R, Ferrer M, Arnaldez FI, Ji J, Tran HL, Zhang Y, Mendoza A, Helman LJ, Thomas CJ. Matrix Screen Identifies Synergistic Combination of PARP Inhibitors and Nicotinamide Phosphoribosyltransferase (NAMPT) Inhibitors in Ewing Sarcoma. Clin Cancer Res. 2017 Dec 1;23(23):7301-7311. doi: 10.1158/1078-0432.CCR-17-1121. Epub 2017 Sep 12. PMID: 28899971; PMCID: PMC6636827.
In the case of `CCC1(c2ccccc2)C(=O)NCNC1=O`, the Potency is reported as 10.5 µM (active).
For `NCCS(=O)(=O)O`, the “viability, % of DMSO” value was 135%.
With `O=C(CCCN1CCC(O)(c2ccc(Cl)cc2)CC1)c1ccc(F)cc1` the Potency was 20.9 µM (active).
With `OCCN(CCO)c1nc(N2CCCCC2)c2nc(N(CCO)CCO)nc(N3CCCCC3)c2n1` the Potency was 23.5 µM (active).
With `NCCc1cnc[nH]1` the “viability, % of DMSO” value was 123%.
For `Nc1nc2c(ncn2COC(CO)CO)c(=O)[nH]1`, the Potency was 13.2 µM (active).
With `Clc1ccc(C(c2ccccc2Cl)C(Cl)Cl)cc1` (stereo not given) the Potency was 1.87 µM (active).
With `CCCCc1oc2ccccc2c1C(=O)c1cc(I)c(OCCN(CC)CC)c(I)c1` the Potency was 8.33 µM (active).
In the case of `CN(C)c1nc(N(C)C)nc(N(C)C)n1`, the “viability, % of DMSO” value is reported as 95.7%.
For `CS(=O)(=O)Nc1ccc([N+](=O)[O-])cc1Oc1ccccc1`, the “viability, % of DMSO” value was 118%.
With `CC(C)NCC(O)c1ccc(O)c(O)c1` (stereo not given) the Potency was 5.26 µM (active).
In the case of `COC(=O)Nc1nc2ccc(C(=O)c3cccs3)cc2[nH]1`, the Potency is reported as 0.001 µM (active).
For `CCN1CCCC1CNC(=O)c1cc(S(=O)(=O)CC)c(N)cc1OC` (stereo not given), the Potency was 0.0743 µM (active).
With `CC(C)Cc1ccc(C(C)C(=O)O)cc1` (stereo not given) the “viability, % of DMSO” value was 94.2% [at 23.2 µM].
In the case of `NCCCCCC(=O)O`, the “viability, % of DMSO” value is reported as 108%.
In the case of `CN(CCOc1ccc(NS(C)(=O)=O)cc1)CCc1ccc(NS(C)(=O)=O)cc1`, the “viability, % of DMSO” value is reported as 88.8%.
With `CC(C)(Oc1ccc(C2CC2(Cl)Cl)cc1)C(=O)O` (stereo not given) the “viability, % of DMSO” value was 111% [at 92.2 µM].
In the case of `Cc1cc(C(C)(C)C)cc(C)c1CC1=NCCN1`, the “viability, % of DMSO” value is reported as 99.3%.
In the case of `COc1ccc(C2CNC(=O)C2)cc1OC1CCCC1` (stereo not given), the “viability, % of DMSO” value is reported as 129%.
For `CN1C2CCC1CC(OC(=O)C(CO)c1ccccc1)C2` (stereo not given), the “viability, % of DMSO” value was 102%.
For `Nc1ccn([C@H]2CC[C@@H](CO)O2)c(=O)n1`, the “viability, % of DMSO” value was 93.2%.
With `CCC1(C)CC(=O)NC1=O` (stereo not given) the “viability, % of DMSO” value was 122%.
For `COc1cc2c(c(OC)c1OC)-c1ccc(OC)c(=O)cc1[C@@H](NC(C)=O)CC2`, the “viability, % of DMSO” value was 7.62%.
In the case of `Cc1cc(C(C)(C)C)c(O)c(C)c1CC1=NCCN1`, the “viability, % of DMSO” value is reported as 108%.
In the case of `Cc1ccc(-c2cc(C(F)(F)F)nn2-c2ccc(S(N)(=O)=O)cc2)cc1`, the “viability, % of DMSO” value is reported as 113%.
With `COc1nc(C)nc(Cl)c1NC1=NCCN1` the “viability, % of DMSO” value was 115%.
For `CN(Cc1cnc2nc(N)nc(N)c2n1)c1ccc(C(=O)N[C@@H](CCC(=O)O)C(=O)O)cc1`, the Potency was 0.0166 µM (active).
In the case of `O=c1c(-c2ccc(O)cc2)coc2cc(O)cc(O)c12`, the Potency is reported as 16.6 µM (active).
With `O=C(c1ccc(F)cc1)C1CCN(CCn2c(=O)[nH]c3ccccc3c2=O)CC1` the “viability, % of DMSO” value was 105%.
With `CC(C(=O)O)c1cccc(C(=O)c2ccccc2)c1` (stereo not given) the “viability, % of DMSO” value was 116%.
With `CN(C)CCC=C1c2ccccc2C=Cc2ccccc21` the Potency was 0.0235 µM (active).
For `C[C@@H]1CC(=O)NN=C1c1ccc(NN=C(C#N)C#N)cc1`, the “viability, % of DMSO” value was 90.6%.
For `CCOC(=O)c1ncn2c1CN(C)C(=O)c1cc(F)ccc1-2`, the “viability, % of DMSO” value was 125%.
For `Cn1cnc2c1c(=O)[nH]c(=O)n2C`, the Potency was 9.35 µM (active).
For `C[C@H]1c2cccc(O)c2C(O)=C2C(=O)[C@]3(O)C(O)=C(C(N)=O)C(=O)[C@@H](N(C)C)[C@@H]3[C@@H](O)[C@@H]21`, the “viability, % of DMSO” value was 93.3%.
In the case of `NC(CO)C(=O)NNCc1ccc(O)c(O)c1O` (stereo not given), the “viability, % of DMSO” value is reported as 94.9%.
For `O=C(Nc1ccc([N+](=O)[O-])cc1Cl)c1cc(Cl)ccc1O`, the Potency was 0.526 µM (active).
For `COc1cc2nc(N3CCN(C(=O)c4ccco4)CC3)nc(N)c2cc1OC`, the Potency was 5.9 µM (active).
For `CC[N+](CC)(CC)CCOc1cccc(OCC[N+](CC)(CC)CC)c1OCC[N+](CC)(CC)CC`, the “viability, % of DMSO” value was 107%.
For `CN1CCN(CCCN2c3ccccc3Sc3ccc(Cl)cc32)CC1`, the Potency was 16.6 µM (active).
